Compounds without any hit were thinned out: in the full panel of roughly 83,000, 20% have a hit.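 Each cell line was grown in a 96-well plate and treated with one concentration of compound for 48 hours. Values below 10 were considered active.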 A number with no mark means an inactive call. Active and inactive are the calls of the source.

This assay has as its system MDA-MB-435 melanoma. Description: NCI-60 one-dose screen, 48 h (100 = growth as untreated, 0 = no growth, -100 = all killed). To be noted: 10 µM unless noted.
Turning to `COc1ccc(C2CC(c3cccc(OCCCCOc4cccc(C5=NN(C(C)=O)C(c6ccc(OC)cc6)C5)c4)c3)=NN2C(C)=O)cc1` (centres undefined), the growth is 60.3%. As to `O=C(CSc1nc2ccccc2c(=O)n1-c1ccccc1)Nc1ccc(S(=O)(=O)Nc2nccs2)cc1`, the growth is 84.1%. As for `COC(=O)c1ccc(NC2=C(Cl)C(=O)C(C)=C(C)C2=O)cc1`, the growth is 7.22% (active). On to `O=S(=O)(Oc1ccc(-c2cn3ccoc3n2)cc1)c1cccc(C(F)(F)F)c1`, for which the growth is 101%.

Take `O=C(Nc1ccc(N2CCOCC2)cc1)Nc1ccc2c(ccn2C(=O)c2cccc(F)c2)c1`: the growth is 68.3%. In the case of `CCc1cc(OC(=O)N2CCN(CCC(C)(COC(C)(C)C)COC(C)(C)C)CC2)ccc1Nc1cc(-c2ccc(-n3cccn3)cc2)[nH]n1` it was 85.3%; in that of `COC(=O)CNC(=O)c1cccc(-c2cc(=O)c3c(OC)c(OC)c(OC)cc3o2)c1`, 107%. With `Cc1csc(/N=C(N)/N=C(\N)c2cccs2)n1`, the growth was 106%. Regarding `C#Cc1nc(C(=O)NCCCCCCC(=O)NO)cs1`, the growth was -34.9% (active).

For `COC(=O)c1ccc(NC2=C(Cl)C(=O)c3nc(C)ccc3C2=O)cc1`, the growth was 60.6%. The value for `O=C(Nc1ccc(N=Cc2c(O)[nH]c3ccccc23)cc1)Nc1ccc(S(=O)(=O)Nc2ncccn2)cc1` was 101%; that for `CSc1ccc(/C(=N/N=C(N)N)c2ccc(Cl)cc2)cc1` was -30.1% (active). Turning to `O=c1[nH][nH]c(-c2ccc(F)cc2)c1-c1nc2ccccc2s1`, the growth was 104%. `Clc1cccc(/C=N/Nc2nc(N/N=C/c3cccc(Cl)c3)nc(N3CCOCC3)n2)c1`: the growth was 49.3%.

As for `CCN(CC)c1ccc(/C=N/NC(=O)c2ccc(S(N)(=O)=O)cc2)c(O)c1`, the growth is 31.1%.

`COc1ccc(/C=N/NC(=O)c2c(N)nn(C)c2Nc2ccccc2)cc1`: the growth was -31% (active). The value for `Cc1cc(NS(=O)(=O)c2ccc(NC(=O)CSc3nc4ccccc4c(=O)n3-c3ccccc3)cc2)no1` was 98%; that for `O=C(Nc1cccc(C(F)(F)F)c1)N1CCN(c2cc(-c3cn(-c4ccccc4)nc3-c3cccc(O)c3)ccn2)CC1` was 47.3%; that for `N#Cc1nc(-c2ccccc2)oc1N1CCC(C2(C(F)(F)F)N=N2)CC1` was 101%. Take `O=C1/C(=C/c2cc(F)cc(F)c2)Cc2cc3c(cc21)OCO3`: the growth is -44.3% (active). For `Clc1cccc(/C=N/Nc2nc(N/N=C/c3cccc(Cl)c3)nc(N3CCCCC3)n2)c1`, the growth is 90.4%. Consider `Cn1c(SCC(=O)c2ccc(Br)cc2)nc2ccccc2c1=O`, for which the growth is 103%. For `CC(=O)C1=C(C)NC(NNc2ccccc2)=NC1c1ccc([N+](=O)[O-])cc1` (centres undefined), the growth was 77%. For the molecule `COc1cccc2c1[C@H](OC)[C@]13O[C@@]1(C2=O)[C@H](O)[C@H](C)[C@@](O)(C(=O)[C@@H]1O[C@H]1C)[C@@H]3O`, the growth is -72.7% (active). On to `COc1ccc(/C=N/NC(=O)CSc2nc(-c3cnccn3)cc(-c3cccs3)c2C#N)cc1`, for which the growth is 81.6%. The value for `CSc1ccc(/C(=N/N=C(N)N)c2ccc(F)cc2)cc1` was 10.6%; that for `Fc1cccc(Cl)c1/C=N/Nc1nc(N/N=C/c2c(F)cccc2Cl)nc(N2CCCCC2)n1` was 3.75% (active).

For `NNc1nnc2nc(Nc3ccccc3)nc(Nc3ccc(S(N)(=O)=O)cc3)n12`, the growth was 108%. In the case of `O=C1[C@H]2Cc3c([nH]c4ccccc34)[C@H](c3ccc(Cl)cc3)N2C(=O)CN1C1CCN(CC2CCCCC2)CC1`, the growth was 62.3%. `Brc1cc(-c2cc(-c3ccc4c(c3)OC=CO4)[nH]n2)cs1`: the growth is 28.4%. Regarding `C#C[C@]1(O)CC[C@H]2[C@@H]3CC=C4c5sc(Nc6ncccc6C)nc5CC[C@]4(C)[C@H]3CC[C@@]21C`, the growth is -39.3% (active). In the case of `CNC(=O)Nc1ccc(Nc2cc(-c3ccc(-n4cccn4)cc3)[nH]n2)c(C)c1` it was 105%; in that of `COc1cc(C(=O)c2cc(C(C)=O)c3c(C)cccn23)cc(OC)c1OC`, 97.3%. Regarding `O=C1Nc2ccccc2/C1=C/c1ccc(OCC(=O)c2ccccc2)cc1`, the growth was 102%. For the molecule `Cn1cc(-c2nn3cc(-c4ccncc4)nc3s2)c2cc(Br)ccc21`, the growth was 32.4%. `CS(=O)(=O)c1ccc(/C(=N/N=C(N)N)c2ccc(F)cc2)cc1`: the growth is 11.4%. In the case of `COc1cc(-c2nc(-c3ccccc3)[nH]c2-c2ccnc(NCCCNS(=O)(=O)c3ccc(C)cc3)n2)ccc1F`, the growth is 68.5%. With `COc1cc(NC(=O)Nc2cccc(-c3cc(=O)c4c(OC)c(OC)c(OC)cc4o3)c2)cc(OC)c1OC`, the growth was 57.1%. Consider `CC(C)Sc1nc(-c2ccccc2)c(C#N)c(N2CCOCC2)n1`, for which the growth is 88%.

(Values after PubChem BioAssay (NCI).)
